# Assay outcomes: PubChem, National Center for Advancing Translational Sciences (NCATS)
# L3MBTL1 inh: qHTS Assay for the Inhibitors of L3MBTL1; Lethal(3)malignant brain tumor-like protein 1 (Homo sapiens), Q9Y468; AlphaScreen L3MBTL1–H3K9me1 peptide binding; Potency, µM (top dose mostly 57.1 µM), inactives show top-dose activity, negative = inhibition, hits mostly inhibitors; actives 0.66% (n = 230,000); AID 485360, 2010; note: potency is the fitted concentration of half-maximal effect; % is set by controls: 0 for no effect and ±100 for the full control effect; nearly all actives have a fitted effect of over 60% in size
#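 Read-out is AlphaScreen signal from streptavidin donor and nickel chelate acceptor beads (10 ug/mL final each) bridging L3MBTL1 (50 nM) and biotinylated K9-monomethylated H3(1-15) peptide (75 nM), after 30 min compound exposure at room temperature.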
# BAZ2B block: qHTS Assay for Inhibitors of BAZ2B; Bromodomain adjacent to zinc finger domain protein 2B (Homo sapiens), Q9UIF8; AlphaScreen BAZ2B-H3K14Ac peptide displacement; Potency, µM (series often up to 114 µM), for inactives: top-dose activity change, negative = inhibition, usual class: inhibitors; actives 4.4% (n = 360,000); note: potency is the fitted concentration of half-maximal effect; % is set by controls: 0 for no effect and ±100 for the full control effect; nearly all actives have a fitted effect of over 60% in size
#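 In this displacement format the biotinylated H3(5-23) peptide acetylated at Lys14 serves as ligand at 50 nM, with BAZ2B at 50 nM in PBS pH 7.4 containing 0.01% Tween-20. Donor and acceptor beads are 10 ug/mL final.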
# PI5P4Ka inh: qHTS for Inhibitors of phosphatidylinositol 5-phosphate 4-kinase (PI5P4K) | PI5P4Kalpha enzyme, ADP-Glo luminescence, 60 min; stronger effect = lower value | max response, % | actives 1.2% (n = 330,000) | AID 652105, 2013; active = max response of -50% or lower; inconclusive = between -30% and -50%; inactive = -30% or higher; note: value at the top dose of about 77 µM; % is set by controls: 0 for no effect and ±100 for the full control effect
#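 Enzyme plus substrate dispensed, test compounds pinned in, then ATP (5 microM final) added. After 60 min at RT, ADP-Glo reagent 1 for 45 min and reagent 2 for 30 min preceded luminescence imaging.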
# JMJD2A Tudor: qHTS Assay for Inhibitors of JMJD2A-Tudor Domain; Potency, µM (top dose mostly 114 µM), for inactives: at the highest dose activity change, negative = inhibition, actives largely listed as inhibitors; Lysine-specific demethylase 4A (Homo sapiens), O75164; AlphaScreen JMJD2A-Tudor / H3K4me3 peptide binding; AID 504339, 2011; actives 4.4% (n = 390,000); note: potency is the fitted concentration of half-maximal effect; % is set by controls: 0 for no effect and ±100 for the full control effect; nearly all actives have a fitted effect of over 50% in size
# KDM4E inh: qHTS Assay for Inhibitors of Human Jumonji Domain Containing 2E (JMJD2E) | Potency, µM (top dose mostly 57.1 µM), for inactives: top-dose activity change, negative = inhibition, actives largely listed as inhibitors | Lysine-specific demethylase 4E (Homo sapiens), B2RXH2 | JMJD2E catalytic domain, FDH-coupled NADH fluorescence (FDH is formaldehyde dehydrogenase) | actives 1.6% (n = 230,000); active = well fitted inhibition curve with a large enough effect, not every such curve was filed as active; inconclusive = small, poorly fitted or top-dose-only effect, or another doubt; inactive = no such curve, though single readings can be large or run the other way;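 note: potency is the fitted concentration of half-maximal effect; 0% = wells with enzyme and -100% = buffer wells without enzyme; nearly all actives have a fitted effect of over 50% in size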
# HP1b binding inh: HTS for Inhibitors of HP1-beta Chromodomain Interactions with Methylated Histone Tails; AlphaScreen HP1-beta / biotin-H3K9me3 peptide binding; Potency, µM (doses to about 114 µM), inactives show at the top dose activity change, negative = inhibition, actives largely listed as inhibitors; actives 0.56% (n = 390,000); note: potency is the fitted concentration of half-maximal effect; nearly all actives have a fitted effect of over 70% in size
#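 AlphaScreen: HP1-beta (50 nM) preformed 30 min with biotin-H3(1-18)K9me3 peptide (50 nM) in PBS pH 7.4, 0.01% Tween-20. Compound added for 30 min at RT, then streptavidin donor/nickel chelate acceptor beads (10 ug/mL) for 30 min.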
# Numbers without * were called inactive; ? = inconclusive; · = not tested or not shown; ! = a repeat was not active; [ ] = another dose, or the depositor's remark. Shown are actives, neighbours in structure and some others; about 5.7% of the full set was active somewhere. Unless noted, calls come from the whole dose curve; as a rule, active = well fitted inhibition curve with a large enough effect; inconclusive = small, poorly fitted or top-dose-only effect; inactive = no such curve, though single readings can be large or run the other way.
SMILES,L3MBTL1 inh,BAZ2B block,PI5P4Ka inh,JMJD2A Tudor,KDM4E inh,HP1b binding inh
CCOC(=O)c1sc(NC(=O)c2cc(-c3ccc(C)cc3)nc3ccccc23)c(C#N)c1C,-2%,0%,-24,79µM*,-9%,?
O=C(CCC(=O)c1cccs1)OCC(=O)c1ccccc1F,-14%,15%,0,18%,·,15%
O=c1c2ccccc2sn1-c1ccccc1,·,7.9µM*,-96*,4µM*,25µM*,?
C=CCn1c(-c2cc(OC)c(OC)c(OC)c2)n[nH]c1=S,-1%,-4%,·,6.3µM*,?,11%
CCOC(=O)c1ccc(N2CCN(c3cccc(Cl)c3)CC2)c(NC(=O)Nc2ccc(Cl)cc2)c1,·,-8%,·,-28%,·,43%
CCn1c(-c2cc(Br)ccc2O)n[nH]c1=S,·,·,·,13µM*,·,21%
CCOc1cc(/C=C2\C(=O)N(Cc3ccco3)C(C)=C2C(=O)OC)ccc1O,-29%,50µM*,-15,18µM*,5%,20µM*
O=C(COC(=O)C1=NN(c2ccccc2)C(=O)CC1)Nc1ccc([N+](=O)[O-])cc1C(F)(F)F,7%,-2%,1,-2%,·,31%
COc1ccc2nc(SCC(=O)NCc3ccc(OC)c(OC)c3)[nH]c2c1,·,-3%,-11,89µM*,·,5%
COCCCN=C1NN=C(c2cc(C)n(Cc3ccccc3Cl)c2C)CS1,-13%,40µM*,-14,?,?,?
O=C(O[C@@H]1Cc2c(O)cc(O)cc2OC1c1ccc(O)c(O)c1)c1cc(O)c(O)c(O)c1 (stereo partly specified),·,·,·,·,7.1µM*,·
Cc1ccc2nc(/C(C#N)=C\c3cc(C)n(-c4cccc([N+](=O)[O-])c4)c3C)[nH]c2c1,·,?,·,?,-8%,-6%
CCC(CO)NCC(O)COCc1ccc2c(c1)OCO2 (stereo unspecified),·,79µM*,3,50µM*,?,-9%
CCCCNc1cc(=O)n(C)c(=O)[nH]1,·,6%,-4,-13%,0%,34%
Cc1nc(Nc2ccc(Cl)cc2Cl)sc1C(=O)Nc1ccccc1,7%,-4%,14,-10%,?,17%
CCCN1C(=O)c2cc(C(=O)Nc3ccc(OC)c(OC)c3)ccc2C1Nc1ccc(OC)c(OC)c1 (stereo unspecified),·,-7%,5,-13%,-4%,36%
CCc1nn(CC(=O)Nc2c(C)cc(C)cc2C)c(=O)c2cc3sccc3n12,·,-2%,·,-3%,·,19%
O=C(N/N=C(\c1ccccc1)c1cccnc1)c1ccc(O)cc1,·,-15%,6,-18%,·,51%
Nc1ccc(S(=O)(=O)N2CCN(S(=O)(=O)c3ccc4c(c3)OCCO4)CC2)cc1,·,·,·,-5%,·,·
C[C@H]1/C=C\CC(=O)NCc2cccc(c2)CNC(=O)N[C@H]1c1ccccc1,·,·,·,·,-24%,·
COc1ccc(/C(O)=C2/C(=O)C(=O)N(Cc3cccnc3)C2c2ccco2)cc1OC (stereo unspecified),-6%,-2%,·,25µM*,-3%,-4%
Cc1ccc(/C(O)=C2/C(=O)C(=O)OC2c2ccc(Cl)cc2)cc1 (stereo unspecified),-3%,-29%[57.1 µM],·,79µM*,-4%,-8%
O=C(NNc1c2ccccc2nc2ccccc12)c1ccccc1O,-26%,7.9µM*,-11,?,?,-8%
COc1ccc(N2CCN(c3nc4ccc(C)cn4c(=O)c3C=O)CC2)cc1,-19%[2.29 µM],?,2,?,9%,14%
Cc1cccc(OCC(=O)N(Cc2ccccc2)c2ccccn2)c1,·,3%,·,18%,·,40%
SMILES,L3MBTL1 inh,BAZ2B block,PI5P4Ka inh,JMJD2A Tudor,KDM4E inh,HP1b binding inh
Brc1cccc(OCCSc2ncccn2)c1,79%,77%,7,?,3%,181%
COc1ccccc1N1C(=O)c2cccc3c(C(=O)O)ccc(c23)C1=O,·,-5%,-4,79µM*,-10%,-8%
O=C(COc1ccc([N+](=O)[O-])cc1)N(Cc1cccs1)C1CCS(=O)(=O)C1 (stereo unspecified),·,-23%,?,-20%,·,26%
Cc1nnc(SCc2ccccc2Cl)c2cc3occc3n12,·,28µM*,·,?,·,-14%
COc1ccc(-n2cc(-c3ccccc3)c3c(NC4CCCC4)ncnc32)cc1,·,?,·,?,·,11%
Cc1ccc(C)c(N2CCN(C(=O)C(C)n3nc(C)c4sc5ccccc5c4c3=O)CC2)c1 (stereo unspecified),·,?,·,?,·,38%
O=c1c2ccccc2nc2c3ccccc3c(NCc3cccnc3)nn12,?,-2%,3,-3%,?,49%
O=C(Nc1ccc2nc(-c3cccs3)c(-c3cccs3)nc2c1)N1CCCC1,·,·,·,-9%,·,54%
COc1cccc(OCCSc2nc3ccccc3n2CC(=O)N2CCCCC2)c1,·,-36%,·,-15%,·,16%
NC(=O)N/N=C/c1c(F)cccc1F,8%,-8%,1,-17%,-7%,24%
CCOc1cc(/C=C(/C#N)C(=O)Nc2ccc(O)cc2)cc(Br)c1O,-5%,-37%,-71*,-27%,-2%,-13%
CCOC(=O)N1CCN(C(=O)C2CCN(CC3CCCCC3)CC2)CC1,0%,-26%,15,8.9µM*,-12%,-14%
O=C(NCc1ccc(F)cc1)n1cc(P(=S)(c2ccccc2)c2ccccc2)c2ccccc21,·,·,·,-17%,·,·
COc1cc(/C=N/NC(=O)C(Cc2c[nH]c3ccccc23)NC(=O)OCC(C)C)cc([N+](=O)[O-])c1OCc1ccccc1 (stereo unspecified),-25%,-37%,6,-17%,-11%,27%
COc1cccc(-c2cn3nc4c(nc3n2)CCCC4)c1,5%,0%,?,-9%,22µM*,83%
Cn1cccc1CC(=O)N/N=C/c1ccc(Cl)c([N+](=O)[O-])c1,·,40µM*,-12,-29%,-7%,5%
NS(=O)(=O)c1cc2c(cc1Cl)NC(CSCc1ccccc1)=NS2(=O)=O,-14%,89µM*,-2,0%,-14%,15%
CN1CCc2c(sc3c2C(=O)NC(c2ccccn2)N3)C1 (stereo unspecified),?,45µM*,·,20µM*,?,36%
NC(N)=N/N=C(\N=Nc1ccccc1)c1ccc(Cl)cc1,·,·,-9,22µM*,·,?
COC(=O)c1cccc(NC(=O)CSc2nc(=O)cc(N)n2-c2ccccc2)c1,·,56µM*,0,-22%,-4%,-11%
CCc1nnc(NC(=O)c2nc(S(=O)(=O)Cc3ccc(C)cc3)ncc2Cl)s1,·,?,-17,14µM*!,·,-15%[57 µM]
COc1cc(C=c2c3ccccc3n3c2cc(-c2ccccc2)[n+]3C)cc(OC)c1OC,·,·,-18,32µM*,·,?
